This note sets out measurements from PubChem BioAssay (EPA / NIEHS).

Read-out in assay [1]: Interleukin-1 alpha (IL1a), IL1A (gene 3552)
Nature of the assay: BSK_KF3CT_IL1a: BioMAP Diversity Plus: KF3CT Assay for Interleukin-1 alpha (IL1a) Biomarker Activity (AID 2283070). The following applies: primary human keratinocytes with fibroblasts; actives raise or lower the signal. Put shortly: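 Primary skin co-culture (keratinocytes, foreskin fibroblasts), 24 h exposure; ELISA for IL-1a; bidirectional curve fit vs DMSO.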

Read-out in assay [2]: TIMP metallopeptidase inhibitor 2 (TIMP2), TIMP2 (gene 7077)
Nature of the assay: BSK_KF3CT_TIMP2: BioMAP Diversity Plus: KF3CT Assay for TIMP metallopeptidase inhibitor 2 (TIMP2) Biomarker Activity (AID 2283071). Conditions: primary human keratinocytes with fibroblasts; actives raise or lower the signal. Put shortly:
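ELISA readout of TIMP-2 in keratinocyte plus foreskin fibroblast co-cultures (human skin primary cells), 24 h post-dose. Gain or loss of signal fitted relative to DMSO.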

Read-out in assay [3]: C-C motif chemokine 2 (Homo sapiens) (UniProt P13500)
Nature of the assay: BSK_KF3CT_MCP1: BioMAP Diversity Plus: KF3CT Assay for Monocyte Chemoattractant Protein 1 (MCP1/CCL2) Biomarker Activity (AID 2283073). The following applies: primary human keratinocytes with fibroblasts; actives raise or lower the signal. In short, it runs like this:
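ELISA read-out of MCP-1, 24 h post-dose, in primary human skin keratinocytes co-cultured with fibroblasts. Parallel SRB staining monitors cytotoxicity; changes fitted both directions relative to DMSO.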

Read-out in assay [4]: Matrix Metallopeptidase 9 (MMP9), MMP9 (gene 4318)
As to the kind of experiment: BSK_KF3CT_MMP9: BioMAP Diversity Plus: KF3CT Assay for Matrix Metallopeptidase 9 (MMP9) Biomarker Activity (AID 2283074). The following applies: primary human keratinocytes with fibroblasts; actives raise or lower the signal. In short, it runs like this:
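ELISA read-out of MMP-9 at 24 h post-dosing in a co-culture of human skin keratinocytes and foreskin fibroblasts. Gain or loss of signal was fitted in both directions against DMSO.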

Read-out in assay [5]: CD40, CD40 (gene 958)
As to the kind of experiment: BSK_LPS_CD40: BioMAP Diversity Plus: LPS Assay for CD40 Biomarker Activity (AID 2283076). Conditions: primary human HUVEC with PBMC; actives raise or lower the signal. In short, it runs like this: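 In the LPS system of human endothelial cells with peripheral blood mononuclear cells, CD40 levels were read by ELISA 24 h post-treatment. Signal changes in either direction were fitted against the DMSO baseline, with parallel SRB protein staining.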

Read-out in assay [6]: E-selectin (Homo sapiens) (UniProt P16581)
As to the kind of experiment: BSK_LPS_Eselectin: BioMAP Diversity Plus: LPS Assay for Eselectin Biomarker Activity (AID 2283077). The following applies: primary human HUVEC with PBMC; actives raise or lower the signal. Put shortly:
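E-selectin ELISA on LPS-stimulated endothelial cell/PBMC co-cultures, read 24 h post-treatment; gains and losses fitted against DMSO. Parallel SRB staining (0.1% SRB after 10% TCA fixation, 560 nm) flags overt cytotoxicity.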

Read-out in assay [7]: Interleukin-8 (IL8), CXCL8 (gene 3576)
Nature of the assay: BSK_LPS_IL8: BioMAP Diversity Plus: LPS Assay for Interleukin-8 (IL8) Biomarker Activity (AID 2283078). Conditions: primary human HUVEC with PBMC; actives raise or lower the signal. Put shortly: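 ELISA read-out of IL-8 after 24 h chemical treatment of LPS-activated endothelial/PBMC human primary co-cultures. Changes either up or down relative to DMSO; overt cytotoxicity checked by sulforhodamine B staining in parallel wells.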

Assay [8] can be described thus: BSK_LPS_SRB: Viability Assessment in the BioMAP Diversity Plus: LPS Assay (AID 2283079).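 Note: total protein by sulforhodamine B absorbance as a cytotoxicity measure; measured one day after compound addition.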 The following applies: primary human HUVEC with PBMC. In short, it runs like this: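 SRB viability endpoint: cells fixed with 10% TCA, stained with 0.1% SRB, read at 560 nm, 24 h post-dose. HUVEC/PBMC co-culture; signal change in either direction scored relative to DMSO.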
Read-out in assay [9]: Interleukin-1 alpha (IL1a), IL1A (gene 3552)
Nature of the assay: BSK_LPS_IL1a: BioMAP Diversity Plus: LPS Assay for Interleukin-1 alpha (IL1a) Biomarker Activity (AID 2283080). The following applies: primary human HUVEC with PBMC; actives raise or lower the signal. Put shortly:
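Readout is IL-1a level by ELISA, 24 h post-dose, fitted as gain or loss relative to DMSO. System: LPS-activated human primary co-culture of vascular endothelium and peripheral blood mononuclear cells, with parallel SRB total-protein cytotoxicity.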

Read-out in assay [10]: Monocyte Chemoattractant Protein-1 (MCP1), CCL2 (gene 6347)
As to the kind of experiment: BSK_LPS_MCP1: BioMAP Diversity Plus: LPS Assay for Monocyte Chemoattractant Protein-1 (MCP1) Biomarker Activity (AID 2283081). Conditions: primary human HUVEC with PBMC; actives raise or lower the signal. Put shortly:
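Secreted MCP-1 read by ELISA at 24 h post-dosing in an LPS-activated co-culture of endothelial cells with peripheral blood mononuclear cells. Fits run in both directions, DMSO as baseline; parallel SRB staining tracks overt cytotoxicity.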

Assay [11] in a line: BSK_LPS_PGE2: BioMAP Diversity Plus: LPS Assay for Prostaglandin E2 (PGE2) Biomarker Activity (AID 2283082).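 For AC50: secreted prostaglandin E2 measured by ELISA in LPS-stimulated co-culture.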 Conditions: primary human HUVEC with PBMC; actives raise or lower the signal. In short, it runs like this:
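ELISA read-out of PGE2 from human umbilical vein endothelial cells co-cultured with peripheral blood mononuclear cells under LPS, 24 h post-dose. Gain or loss of signal scored relative to DMSO baseline.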

Read-out in assay [12]: Macrophage colony-stimulating factor (MCSF), CSF1 (gene 1435)
Nature of the assay: BSK_LPS_MCSF: BioMAP Diversity Plus: LPS Assay for Macrophage colony-stimulating factor (MCSF) Biomarker Activity (AID 2283083). The following applies: primary human HUVEC with PBMC; actives raise or lower the signal. Put shortly:
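Bidirectional fitting against DMSO was applied to M-CSF levels read by ELISA at 24 h post-dose. The system pairs human umbilical vein endothelium with peripheral blood mononuclear cells; parallel SRB staining tracked cytotoxicity.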

Read-out in assay [13]: Tumor necrosis factor (Homo sapiens) (UniProt P01375)
Nature of the assay: BSK_LPS_TNFa: BioMAP Diversity Plus: LPS Assay for Tumour Necrosis Factor alpha (TNFa) Biomarker Activity (AID 2283085). Conditions: primary human HUVEC with PBMC; actives raise or lower the signal. In short, it runs like this: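 HUVEC/PBMC co-culture, LPS-stimulated; 24 h post-dose; TNFa by ELISA; gain or loss of signal fitted bidirectionally vs DMSO baseline.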

Read-out in assay [14]: Vascular cell adhesion molecule 1 (VCAM1), VCAM1 (gene 7412)
Nature of the assay: BSK_LPS_VCAM1: BioMAP Diversity Plus: LPS Assay for Vascular cell adhesion molecule 1 (VCAM1) Biomarker Activity (AID 2283086). Conditions: primary human HUVEC with PBMC; actives raise or lower the signal. Put shortly:
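ELISA read-out of VCAM-1 at 24 h post-dosing in an LPS-driven HUVEC/PBMC primary human co-culture; gain or loss of signal fitted bidirectionally against DMSO baseline. Cytotoxicity tracked in parallel cultures by SRB total-protein staining.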

Read-out in a further assay: CD38, CD38 (gene 952)
As to the kind of experiment: BSK_SAg_CD38: BioMAP Diversity Plus: SAg Assay for CD38 Biomarker Activity (AID 2283087). Conditions: primary human HUVEC with PBMC; actives raise or lower the signal. Put shortly: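 Measures CD38 on a human endothelial/PBMC co-culture driven by SEB and TSST-1, 24 h after compound exposure, using ELISA with fluorescence detection; DMSO defines baseline for bidirectional curve fitting.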

Read-out in assay [15]: CD40, CD40 (gene 958)
As to the kind of experiment: BSK_SAg_CD40: BioMAP Diversity Plus: SAg Assay for CD40 Biomarker Activity (AID 2283088). Conditions: primary human HUVEC with PBMC; actives raise or lower the signal. In short, it runs like this:
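CD40 is measured by fluorescence ELISA in an endothelial/PBMC primary human co-culture at 24 h post-dose. Fitting is bidirectional, DMSO baseline. Parallel SRB staining (560 nm) flags cytotoxicity.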

Read-out in a further assay: CD69, CD69 (gene 969)
As to the kind of experiment: BSK_SAg_CD69: BioMAP Diversity Plus: SAg Assay for CD69 Biomarker Activity (AID 2283089). Conditions: primary human HUVEC with PBMC; actives raise or lower the signal. In short, it runs like this: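 ELISA, fluorescence read-out: CD69 on human umbilical vein endothelial cell + PBMC co-culture, 24 h post-dosing. Gain or loss of signal fitted bidirectionally against DMSO baseline.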

Read-out in assay [16]: Transforming growth factor beta 1 (TGFb1), TGFB1 (gene 7040)
Nature of the assay: BSK_KF3CT_TGFb1: BioMAP Diversity Plus: KF3CT Assay for Transforming growth factor beta 1 (TGFb1) Biomarker Activity (AID 2283072). The following applies: primary human keratinocytes with fibroblasts; actives raise or lower the signal. In short, it runs like this: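 Read-out: ELISA for TGF-b1 in keratinocyte/foreskin fibroblast human skin co-culture, 24 h after dosing; bidirectional curve fit vs DMSO baseline; gain or loss of signal scored.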

Read-out in assay [17]: Tissue Factor, F3 (gene 2152)
Nature of the assay: BSK_LPS_TissueFactor: BioMAP Diversity Plus: LPS Assay for Tissue Factor Biomarker Activity (AID 2283084). Conditions: primary human HUVEC with PBMC; actives raise or lower the signal. In short, it runs like this:
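Compound was added to an endothelial cell/PBMC co-culture, and after 24 h tissue factor (CD142) was read by ELISA. Gain or loss of signal was fitted against a DMSO baseline, and parallel SRB staining (560 nm) tracked overt cytotoxicity.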

Structures are written as SMILES. Some compounds were tested as several samples or in several runs, with calls that do not always agree. Calls of active or inactive are those of the source. Rule for the calls: active = hit-call score of the fitted dose curve at least 0.9, where 1 is the maximum; inactive = score below 0.9.

Chain of E-selectin (Homo sapiens) (P16581 whole entry, looked up): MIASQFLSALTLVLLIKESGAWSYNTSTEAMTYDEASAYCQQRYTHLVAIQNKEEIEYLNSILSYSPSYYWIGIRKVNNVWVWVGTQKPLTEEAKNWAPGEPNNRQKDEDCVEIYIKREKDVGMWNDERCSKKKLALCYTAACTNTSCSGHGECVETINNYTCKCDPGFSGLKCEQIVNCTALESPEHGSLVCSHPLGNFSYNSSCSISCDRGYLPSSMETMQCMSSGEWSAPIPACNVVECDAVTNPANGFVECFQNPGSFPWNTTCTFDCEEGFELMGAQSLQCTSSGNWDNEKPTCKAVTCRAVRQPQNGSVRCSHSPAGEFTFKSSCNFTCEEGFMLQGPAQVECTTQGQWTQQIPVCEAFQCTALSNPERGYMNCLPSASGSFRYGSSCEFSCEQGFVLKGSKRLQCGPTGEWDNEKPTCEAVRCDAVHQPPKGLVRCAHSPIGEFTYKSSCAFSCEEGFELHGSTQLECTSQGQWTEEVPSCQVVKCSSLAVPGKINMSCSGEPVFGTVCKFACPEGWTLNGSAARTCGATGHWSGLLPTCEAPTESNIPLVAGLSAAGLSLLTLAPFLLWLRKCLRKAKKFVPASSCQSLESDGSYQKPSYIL
Chain of Tumor necrosis factor (Homo sapiens) (P01375 whole entry, looked up): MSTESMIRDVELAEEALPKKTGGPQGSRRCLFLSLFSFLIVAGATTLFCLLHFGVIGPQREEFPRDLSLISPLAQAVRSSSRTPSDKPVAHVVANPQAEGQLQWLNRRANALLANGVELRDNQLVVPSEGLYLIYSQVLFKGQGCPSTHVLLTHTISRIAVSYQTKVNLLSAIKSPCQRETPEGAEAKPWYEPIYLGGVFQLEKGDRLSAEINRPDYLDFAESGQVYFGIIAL

Turning to `CC(C)C(=O)OCCc1ccccc1`, the outcome in [1] was “inactive”; in [2], “inactive”; in assay [3], “inactive”; in assay [4], “inactive”; with CD40, CD40 (gene 958) [5], “inactive”; in assay [6], “inactive”. Besides, the outcome in assay [7], in assay [8], in assay [9], in [10], in assay [11] and in assay [12] was inactive. Further, the outcome was “inactive” in [13]; “inactive” in assay [14]; “inactive” with CD38, CD38 (gene 952); “inactive” with CD40, CD40 (gene 958) [15]; “inactive” in the assay with CD69, CD69 (gene 969).
Broadly, the AC50 is the concentration giving half of the maximal activity seen. Regarding `O=C(O)C(F)(F)C(F)(F)C(F)(F)C(F)(F)C(=O)O`, the outcome was “inactive” in assay [1]; “inactive” in [2]; “inactive” in assay [3]; “inactive” in assay [4]; “inactive” with CD40, CD40 (gene 958) [5]; “inactive” in [6]. For the same compound, the result in assay [7], in assay [8], in assay [9], in [10], in [11] and in [12] was inactive. For the same compound, the outcome is “inactive” in [13]; “inactive” in [14]; “inactive” in the assay with CD38, CD38 (gene 952); “inactive” with CD40, CD40 (gene 958) [15]; “inactive” with CD69, CD69 (gene 969). Moreover, in assay [7], the AC50 is 30 µM (active).
For `CCOC(=O)C1=NN(c2ccc(Cl)cc2Cl)C(C)(C(=O)OCC)C1` (configuration not stated), the outcome in assay [1] was “inactive”; in [2], “inactive”; in assay [16], “inactive”; in assay [3], “inactive”; in assay [4] it was “inactive”; with CD40, CD40 (gene 958) [5], “inactive”. The outcome in assay [6], in assay [8], in assay [9], in [10], in [12] and in [17] was inactive. Further, the outcome in assay [13] is “inactive”; in [14] it was “inactive”; in the assay with CD38, CD38 (gene 952), “inactive”; with CD69, CD69 (gene 969), “inactive”. The AC50 in assay [11] was 8.97 µM (active).
